Measured values reported in the supplement of paper PMC10849652.
Of roughly 7,900 targets only a part is listed; those with a hit were picked by preference. About 0.6% of all pairs of compound and target were hits.

What was measured:
Assay in all cases: log2 fold change, soluble protein after heating vs DMSO (PISA); higher = thermal stabilisation; K562 cells, 10 uM, 30 min; active = over 0.2 and 3.5 SD of the protein, either way, in both replicates (recomputed)
[1] = compound: COC1=CC=C(C=C1)CN2C=CC3=C2C=C(C=C3)C(=O)NO
Procedure, shortened: (§1)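 K562 cells (2×10^6 cells/mL) were treated with 10 μM compound for 30 min, and aliquots were heated for 3 min over 48°C-58°C. Pooled aliquots were extracted in PBS with 0.5% NP-40 at 4°C, and the supernatant after 21,000xg for 90 min was measured by TMTpro 16plex LC-MS/MS with channel sums equalised. Reported thermal stability, relative to control samples and from duplicates, is a log2 fold change.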

filanesib = compound: CON(C)C(=O)N1N=C(c2cc(F)ccc2F)S[C@@]1(CCCN)c1ccccc1 [filanesib]
Procedure, shortened: as §1

zotarolimus = compound: CO[C@H]1C[C@@H]2CC[C@@H](C)[C@@](O)(O2)C(=O)C(=O)N2CCCC[C@H]2C(=O)O[C@H]([C@H](C)C[C@@H]2CC[C@H](n3cnnn3)[C@H](OC)C2)CC(=O)[C@H](C)/C=C(\C)[C@@H](O)[C@@H](OC)C(=O)[C@H](C)C[C@H](C)/C=C/C=C/C=C/1C [zotarolimus]
Procedure, shortened: as §1

idasanutlin = compound: COc1cc(C(=O)O)ccc1NC(=O)[C@@H]1N[C@@H](CC(C)(C)C)[C@](C#N)(c2ccc(Cl)cc2F)[C@H]1c1cccc(Cl)c1F [idasanutlin]
Procedure, shortened: as §1

alisertib = compound: COc1cc(Nc2ncc3c(n2)-c2ccc(Cl)cc2C(c2c(F)cccc2OC)=NC3)ccc1C(=O)O [alisertib]
Procedure, shortened: as §1

[2] = compound: COc1cc2nc(-c3cc(F)ccc3O)nc(N[C@@H]3CNC[C@H]3C(C)(C)O)c2cc1OC
Procedure, shortened: as §1

gefitinib = compound: COc1cc2ncnc(Nc3ccc(F)c(Cl)c3)c2cc1OCCCN1CCOCC1 [gefitinib]
Procedure, shortened: as §1

[3] = compound: COc1cccc2cc(-c3nc([C@H]4CC[C@H](C(=O)O)CC4)n4ncnc(N)c34)[nH]c12
Procedure, shortened: as §1

lapatinib = compound: CS(=O)(=O)CCNCc1ccc(-c2ccc3ncnc(Nc4ccc(OCc5cccc(F)c5)c(Cl)c4)c3c2)o1 [lapatinib]
Procedure, shortened: as §1

pictilisib = compound: CS(=O)(=O)N1CCN(Cc2cc3nc(-c4cccc5[nH]ncc45)nc(N4CCOCC4)c3s2)CC1 [pictilisib]
Procedure, shortened: as §1

[4] = compound: CS(=O)(=O)c1ccc(-c2cnc(N)c(C(=O)Nc3ccccc3)n2)cc1
Procedure, shortened: as §1

crizotinib = compound: C[C@@H](Oc1cc(-c2cnn(C3CCNCC3)c2)cnc1N)c1c(Cl)ccc(F)c1Cl [crizotinib]
Procedure, shortened: as §1

[5] = compound: C[C@@H]1COCCN1C2=NC(=NC(=C2)C3(CC3)S(=O)(=O)C)C4=C5C=CNC5=CC=C4
Procedure, shortened: as §1

[6] = compound: C[C@H](C1=CC=C(C=C1)C(=O)NC2=C3C=CNC3=NC=C2)N
Procedure, shortened: as §1

duvelisib = compound: C[C@H](Nc1ncnc2nc[nH]c12)c1cc2cccc(Cl)c2c(=O)n1-c1ccccc1 [duvelisib]
Procedure, shortened: as §1

gandotinib = compound: Cc1cc(Nc2cc(CN3CCOCC3)c3nc(C)c(Cc4ccc(Cl)cc4F)n3n2)n[nH]1 [gandotinib]
Procedure, shortened: as §1

tozasertib = compound: Cc1cc(Nc2cc(N3CCN(C)CC3)nc(Sc3ccc(NC(=O)C4CC4)cc3)n2)n[nH]1 [tozasertib]
Procedure, shortened: as §1

[7] = compound: Cc1cc(SCc2sc(-c3ccc(C(F)(F)F)cc3)nc2C)ccc1OCC(=O)O
Procedure, shortened: as §1

doramapimod = compound: Cc1ccc(-n2nc(C(C)(C)C)cc2NC(=O)Nc2ccc(OCCN3CCOCC3)c3ccccc23)cc1 [doramapimod]
Procedure, shortened: as §1

ispinesib = compound: Cc1ccc(C(=O)N(CCCN)[C@@H](c2nc3cc(Cl)ccc3c(=O)n2Cc2ccccc2)C(C)C)cc1 [ispinesib]
Procedure, shortened: as §1

Measured: log2 fold change

RABGGTA (UniProt Q92696)
Chain of UniProt Q92696 (Q92696 whole entry, looked up): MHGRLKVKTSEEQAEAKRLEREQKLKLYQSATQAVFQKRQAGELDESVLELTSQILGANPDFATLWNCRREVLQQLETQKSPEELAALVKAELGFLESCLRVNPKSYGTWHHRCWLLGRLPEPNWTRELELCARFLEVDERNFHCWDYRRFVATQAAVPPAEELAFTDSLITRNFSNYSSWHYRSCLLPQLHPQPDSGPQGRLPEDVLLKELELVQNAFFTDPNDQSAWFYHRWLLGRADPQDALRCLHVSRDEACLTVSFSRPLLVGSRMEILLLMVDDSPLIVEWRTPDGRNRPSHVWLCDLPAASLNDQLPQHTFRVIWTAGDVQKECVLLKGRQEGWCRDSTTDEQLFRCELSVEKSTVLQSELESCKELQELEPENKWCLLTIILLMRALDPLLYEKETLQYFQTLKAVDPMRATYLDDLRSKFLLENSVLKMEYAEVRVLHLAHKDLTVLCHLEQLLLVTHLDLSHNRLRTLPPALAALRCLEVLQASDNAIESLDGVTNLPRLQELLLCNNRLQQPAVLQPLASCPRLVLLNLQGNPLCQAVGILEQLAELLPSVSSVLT
inactive: [1] 0.019 | filanesib -0.013 | zotarolimus 0.022 | idasanutlin -0.019 | alisertib 0.016 | [2] -0.007 | gefitinib 0.041 | [3] 0.017 | lapatinib 0.002 | pictilisib 0.067 | [4] -0.035 | crizotinib -0.076 | [5] 0.046 | [6] -0.058 | duvelisib 0.045 | gandotinib -0.004 | tozasertib -0.036 | [7] -0.008 | doramapimod 0.017 | ispinesib 0.026

RHOA (UniProt P61586)
Chain of UniProt P61586 (P61586 whole entry, looked up): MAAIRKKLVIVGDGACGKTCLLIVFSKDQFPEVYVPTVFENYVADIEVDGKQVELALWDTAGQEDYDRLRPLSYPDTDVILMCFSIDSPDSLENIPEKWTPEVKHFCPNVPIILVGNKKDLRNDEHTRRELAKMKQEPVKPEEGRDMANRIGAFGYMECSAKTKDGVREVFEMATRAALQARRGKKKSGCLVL
active: [1] 0.284
inactive: filanesib -0.012 | zotarolimus -0.054 | idasanutlin 0.1 | alisertib -0.085 | [2] -0.118 | gefitinib 0.036 | [3] -0.012 | lapatinib 0.036 | pictilisib -0.178 | [4] 0.028 | crizotinib 0.098 | [5] -0.317 | [6] -0.101 | duvelisib -0.066 | gandotinib 0.022 | tozasertib -0.024 | [7] -0.035 | doramapimod -0.082 | ispinesib 0.219

RPS16 (UniProt P62249)
inactive: [1] -0.117 | filanesib 0.092 | zotarolimus 0.025 | idasanutlin 0.093 | alisertib -0.167 | [2] -0.027 | gefitinib -0.014 | [3] -0.199 | lapatinib 0.046 | pictilisib -0.162 | [4] -0.107 | crizotinib 0 | [5] -0.353 | [6] 0.214 | duvelisib -0.118 | gandotinib 0.172 | tozasertib 0.021 | [7] -0.023 | doramapimod 0.055 | ispinesib -0.088

RSL1D1 (UniProt O76021)
inactive: [1] -0.094 | filanesib 0.543 | zotarolimus 0.055 | idasanutlin 0.363 | alisertib -0.202 | [2] 0.181 | gefitinib -0.031 | [3] -0.065 | lapatinib 0.181 | pictilisib -0.013 | [4] -0.146 | crizotinib 0.037 | [5] -0.33 | [6] 0.456 | duvelisib -0.169 | gandotinib 0.146 | tozasertib 0.066 | [7] -0.037 | doramapimod 0.312 | ispinesib 0.251

RARS2 (UniProt Q5T160)
inactive: [1] 0.009 | zotarolimus 0.007 | idasanutlin -0.071 | alisertib -0.016 | [2] -0.028 | gefitinib -0.013 | [3] 0.051 | lapatinib 0.051 | pictilisib -0.031 | [4] -0.026 | crizotinib -0.016 | [5] 0.091 | [6] -0.021 | duvelisib 0.018 | gandotinib -0.075 | tozasertib 0.01 | [7] 0.019 | doramapimod -0.017 | ispinesib -0.033
active: filanesib -0.245

RPS5 (UniProt P46782)
inactive: [1] 0.004 | filanesib 0.089 | zotarolimus 0.011 | idasanutlin 0.094 | alisertib -0.11 | [2] -0.056 | gefitinib -0.052 | [3] -0.126 | lapatinib 0.081 | pictilisib -0.099 | [4] -0.081 | crizotinib 0 | [5] -0.255 | [6] 0.176 | duvelisib -0.081 | gandotinib 0.108 | tozasertib 0.029 | [7] 0.017 | doramapimod 0.069 | ispinesib -0.073

RSRC2 (UniProt Q7L4I2)
Chain of UniProt Q7L4I2 (Q7L4I2 whole entry, looked up): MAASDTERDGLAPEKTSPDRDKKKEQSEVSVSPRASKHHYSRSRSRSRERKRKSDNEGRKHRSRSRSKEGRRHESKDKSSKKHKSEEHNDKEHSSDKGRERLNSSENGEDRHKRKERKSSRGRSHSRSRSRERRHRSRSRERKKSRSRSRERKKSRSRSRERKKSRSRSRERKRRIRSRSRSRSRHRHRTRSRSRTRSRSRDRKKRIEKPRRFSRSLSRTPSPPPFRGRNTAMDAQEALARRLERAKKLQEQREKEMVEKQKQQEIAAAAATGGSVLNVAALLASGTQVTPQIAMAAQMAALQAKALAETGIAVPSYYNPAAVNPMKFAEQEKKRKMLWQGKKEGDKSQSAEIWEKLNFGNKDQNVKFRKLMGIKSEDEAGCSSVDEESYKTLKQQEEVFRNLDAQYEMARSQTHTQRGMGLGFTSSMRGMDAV
inactive: [1] 0.033 | filanesib 0.066 | zotarolimus -0.002 | idasanutlin 0.048 | alisertib -0.102 | [2] 0.034 | gefitinib 0.005 | [3] 0.022 | lapatinib -0.021 | pictilisib 0.011 | [4] 0.02 | crizotinib 0.022 | [5] -0.018 | [6] -0.095 | duvelisib 0.002 | gandotinib 0.052 | tozasertib -0.058 | [7] -0.039 | doramapimod -0.022 | ispinesib 0.087

SEC16A isoform 5 (UniProt O15027)
inactive: [1] 0.079 | filanesib 0.037 | zotarolimus -0.01 | idasanutlin -0.021 | alisertib 0 | [2] 0.007 | gefitinib 0.046 | [3] -0.148 | lapatinib 0.017 | pictilisib -0.003 | [4] -0.032 | crizotinib -0.231 | [5] -0.113 | [6] 0.143 | duvelisib 0.004 | gandotinib 0.087 | tozasertib -0.014 | [7] 0.118 | doramapimod 0.023 | ispinesib -0.119

SKP1 (UniProt P63208)
inactive: [1] 0.209 | filanesib -0.095 | zotarolimus 0.09 | idasanutlin 0.027 | alisertib -0.005 | [2] -0.099 | gefitinib 0.001 | [3] -0.008 | lapatinib 0.01 | pictilisib -0.121 | [4] -0.052 | crizotinib 0.027 | [5] -0.039 | [6] -0.19 | duvelisib -0.054 | gandotinib -0.035 | tozasertib 0.001 | [7] 0.038 | doramapimod -0.096 | ispinesib 0.089

RBM8A (UniProt Q9Y5S9)
inactive: [1] -0.061 | filanesib 0.028 | zotarolimus -0.018 | idasanutlin -0.01 | alisertib -0.024 | [2] 0.094 | gefitinib 0.038 | [3] -0.029 | lapatinib -0.028 | pictilisib -0.013 | [4] 0.012 | [5] 0.007 | [6] 0.025 | duvelisib 0.019 | gandotinib 0.069 | tozasertib -0.015 | [7] 0.025 | doramapimod -0.078 | ispinesib 0.099
active: crizotinib 0.287

SEC24A (UniProt O95486)
inactive: [1] 0.029 | filanesib -0.083 | zotarolimus 0.033 | idasanutlin -0.087 | alisertib -0.002 | [2] -0.004 | gefitinib -0.028 | [3] -0.016 | lapatinib -0.021 | pictilisib -0.077 | [4] 0.002 | crizotinib -0.001 | [5] 0.075 | [6] 0.001 | duvelisib 0.038 | gandotinib -0.148 | tozasertib 0.018 | [7] 0.084 | doramapimod -0.029 | ispinesib 0.017

RANBP2 (UniProt P49792)
Chain of UniProt P49792 (P49792 whole entry, looked up): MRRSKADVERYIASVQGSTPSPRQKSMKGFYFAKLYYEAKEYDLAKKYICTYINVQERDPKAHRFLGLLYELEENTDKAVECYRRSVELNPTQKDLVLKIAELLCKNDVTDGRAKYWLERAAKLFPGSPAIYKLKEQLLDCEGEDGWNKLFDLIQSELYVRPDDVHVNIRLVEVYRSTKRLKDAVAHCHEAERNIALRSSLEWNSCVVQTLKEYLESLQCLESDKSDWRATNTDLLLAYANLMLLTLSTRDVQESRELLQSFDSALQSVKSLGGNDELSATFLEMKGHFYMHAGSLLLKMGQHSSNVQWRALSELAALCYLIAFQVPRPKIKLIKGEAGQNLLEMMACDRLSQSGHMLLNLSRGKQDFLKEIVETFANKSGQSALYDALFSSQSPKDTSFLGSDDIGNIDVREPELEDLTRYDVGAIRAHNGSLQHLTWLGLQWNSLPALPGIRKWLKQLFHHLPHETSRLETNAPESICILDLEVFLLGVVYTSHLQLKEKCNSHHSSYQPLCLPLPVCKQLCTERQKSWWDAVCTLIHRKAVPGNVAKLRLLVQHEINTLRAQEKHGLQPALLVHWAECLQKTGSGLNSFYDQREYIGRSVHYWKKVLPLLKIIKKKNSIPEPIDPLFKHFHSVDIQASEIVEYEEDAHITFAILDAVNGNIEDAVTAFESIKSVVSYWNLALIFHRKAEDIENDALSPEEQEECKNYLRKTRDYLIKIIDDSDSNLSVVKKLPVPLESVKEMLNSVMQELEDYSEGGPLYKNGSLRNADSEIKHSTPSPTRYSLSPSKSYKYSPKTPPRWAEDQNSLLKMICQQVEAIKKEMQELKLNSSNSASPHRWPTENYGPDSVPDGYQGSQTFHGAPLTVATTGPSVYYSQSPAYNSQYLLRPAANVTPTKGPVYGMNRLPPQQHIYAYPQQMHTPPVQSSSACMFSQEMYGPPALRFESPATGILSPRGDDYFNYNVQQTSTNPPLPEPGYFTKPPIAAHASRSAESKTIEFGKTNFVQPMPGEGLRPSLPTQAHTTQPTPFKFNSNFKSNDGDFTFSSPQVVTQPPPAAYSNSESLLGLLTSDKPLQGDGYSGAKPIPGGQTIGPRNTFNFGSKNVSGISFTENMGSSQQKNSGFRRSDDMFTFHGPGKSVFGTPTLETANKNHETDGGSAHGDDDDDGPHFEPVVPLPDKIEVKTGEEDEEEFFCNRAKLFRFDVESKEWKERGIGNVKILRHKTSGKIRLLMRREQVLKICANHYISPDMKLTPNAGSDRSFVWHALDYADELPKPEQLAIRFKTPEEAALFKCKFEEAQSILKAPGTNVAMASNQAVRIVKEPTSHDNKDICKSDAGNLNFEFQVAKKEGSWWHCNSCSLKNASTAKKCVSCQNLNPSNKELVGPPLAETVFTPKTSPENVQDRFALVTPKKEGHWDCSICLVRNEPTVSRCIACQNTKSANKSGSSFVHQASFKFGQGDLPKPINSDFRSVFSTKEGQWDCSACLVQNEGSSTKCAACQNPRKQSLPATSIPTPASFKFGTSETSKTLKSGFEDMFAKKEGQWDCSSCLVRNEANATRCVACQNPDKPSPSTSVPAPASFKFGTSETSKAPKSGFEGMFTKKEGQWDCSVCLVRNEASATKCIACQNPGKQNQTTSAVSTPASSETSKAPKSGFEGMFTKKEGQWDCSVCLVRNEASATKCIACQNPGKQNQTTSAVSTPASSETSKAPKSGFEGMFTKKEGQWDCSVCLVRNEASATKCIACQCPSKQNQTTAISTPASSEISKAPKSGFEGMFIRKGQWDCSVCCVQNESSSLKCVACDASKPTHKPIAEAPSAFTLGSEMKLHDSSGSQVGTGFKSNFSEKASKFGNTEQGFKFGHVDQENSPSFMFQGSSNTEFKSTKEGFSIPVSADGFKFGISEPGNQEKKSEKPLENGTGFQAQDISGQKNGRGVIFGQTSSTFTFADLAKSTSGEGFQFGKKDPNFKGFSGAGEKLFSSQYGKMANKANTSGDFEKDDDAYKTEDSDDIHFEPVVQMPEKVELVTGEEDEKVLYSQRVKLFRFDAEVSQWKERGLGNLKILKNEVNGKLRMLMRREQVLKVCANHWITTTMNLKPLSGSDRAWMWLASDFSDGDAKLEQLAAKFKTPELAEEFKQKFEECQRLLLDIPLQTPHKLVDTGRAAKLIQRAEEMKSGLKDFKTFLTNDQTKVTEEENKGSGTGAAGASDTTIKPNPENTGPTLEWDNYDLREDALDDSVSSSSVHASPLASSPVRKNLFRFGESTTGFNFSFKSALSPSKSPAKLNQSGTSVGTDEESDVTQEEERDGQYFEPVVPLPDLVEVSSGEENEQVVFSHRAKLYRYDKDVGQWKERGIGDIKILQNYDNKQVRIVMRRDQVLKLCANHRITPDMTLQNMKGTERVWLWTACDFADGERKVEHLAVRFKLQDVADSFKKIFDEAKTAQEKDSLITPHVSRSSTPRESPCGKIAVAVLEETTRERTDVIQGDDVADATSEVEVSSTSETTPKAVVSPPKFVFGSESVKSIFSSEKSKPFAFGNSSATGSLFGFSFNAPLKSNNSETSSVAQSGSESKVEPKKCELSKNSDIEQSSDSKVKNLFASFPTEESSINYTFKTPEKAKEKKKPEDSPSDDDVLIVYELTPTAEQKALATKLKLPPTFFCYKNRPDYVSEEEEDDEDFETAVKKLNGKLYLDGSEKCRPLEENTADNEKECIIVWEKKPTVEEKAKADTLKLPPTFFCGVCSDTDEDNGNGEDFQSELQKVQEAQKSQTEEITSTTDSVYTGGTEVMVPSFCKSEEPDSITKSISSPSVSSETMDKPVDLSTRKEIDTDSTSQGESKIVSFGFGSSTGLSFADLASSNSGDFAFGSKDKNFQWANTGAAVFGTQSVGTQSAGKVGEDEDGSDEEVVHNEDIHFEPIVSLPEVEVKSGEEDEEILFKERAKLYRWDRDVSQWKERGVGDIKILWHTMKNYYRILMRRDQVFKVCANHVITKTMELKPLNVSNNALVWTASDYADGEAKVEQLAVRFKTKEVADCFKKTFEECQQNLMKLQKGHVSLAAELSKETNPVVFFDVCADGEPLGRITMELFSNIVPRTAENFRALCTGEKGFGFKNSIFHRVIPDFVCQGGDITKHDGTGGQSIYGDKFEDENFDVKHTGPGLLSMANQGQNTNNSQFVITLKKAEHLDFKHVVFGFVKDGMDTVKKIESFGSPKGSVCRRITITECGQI
inactive: filanesib -0.048 | zotarolimus 0.029 | idasanutlin -0.005 | alisertib 0.079 | [2] 0.044 | gefitinib 0.05 | [3] -0.097 | lapatinib -0.07 | pictilisib -0.002 | [4] -0.016 | crizotinib 0.009 | [5] -0.011 | [6] 0.103 | duvelisib 0.065 | gandotinib -0.066 | tozasertib 0.013 | [7] -0.003 | doramapimod 0.043 | ispinesib -0.031
active: [1] 0.334

RPS14 (UniProt P62263)
inactive: [1] 0.034 | filanesib 0.046 | zotarolimus 0.028 | idasanutlin 0.062 | alisertib -0.209 | [2] -0.047 | gefitinib -0.048 | [3] -0.154 | lapatinib 0.132 | pictilisib -0.321 | [4] -0.049 | crizotinib -0.075 | [5] -0.22 | [6] 0.183 | duvelisib -0.131 | gandotinib 0.056 | tozasertib 0.016 | [7] 0.023 | doramapimod 0.071 | ispinesib 0.002

RIPK1 (UniProt Q13546)
inactive: [1] 0 | filanesib 0.049 | zotarolimus 0.098 | idasanutlin 0.022 | alisertib -0.052 | [2] 0.032 | gefitinib 0.043 | [3] -0.214 | lapatinib 0.055 | pictilisib 0.027 | [4] 0.058 | crizotinib 0.274 | [5] -0.01 | [6] 0.09 | duvelisib -0.1 | gandotinib 0.301 | [7] 0.118 | doramapimod 0.031 | ispinesib -0.155
active: tozasertib 1.05

RETSAT (UniProt Q6NUM9)
Chain of UniProt Q6NUM9 (Q6NUM9 whole entry, looked up): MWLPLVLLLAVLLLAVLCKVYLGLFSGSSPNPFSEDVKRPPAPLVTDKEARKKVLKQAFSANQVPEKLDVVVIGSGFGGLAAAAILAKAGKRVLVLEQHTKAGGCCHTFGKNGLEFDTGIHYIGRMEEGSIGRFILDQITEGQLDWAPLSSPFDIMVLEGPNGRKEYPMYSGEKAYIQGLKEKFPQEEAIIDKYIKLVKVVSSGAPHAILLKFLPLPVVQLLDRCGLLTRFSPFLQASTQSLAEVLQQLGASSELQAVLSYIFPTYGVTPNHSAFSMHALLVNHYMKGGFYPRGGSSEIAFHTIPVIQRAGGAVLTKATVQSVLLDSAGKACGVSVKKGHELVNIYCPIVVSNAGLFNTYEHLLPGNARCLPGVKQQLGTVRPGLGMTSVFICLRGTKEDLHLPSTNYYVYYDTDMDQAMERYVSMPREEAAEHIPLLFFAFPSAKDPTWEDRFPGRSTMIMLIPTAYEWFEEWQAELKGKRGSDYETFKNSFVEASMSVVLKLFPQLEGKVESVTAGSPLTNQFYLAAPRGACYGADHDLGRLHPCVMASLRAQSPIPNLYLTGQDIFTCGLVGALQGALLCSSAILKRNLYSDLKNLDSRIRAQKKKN
inactive: [1] 0.051 | filanesib 0.109 | zotarolimus 0.094 | idasanutlin -0.077 | alisertib 0.067 | [2] 0.064 | gefitinib 0.052 | [3] -0.093 | lapatinib 0.192 | pictilisib 0.074 | [4] -0.038 | crizotinib 0.005 | [5] -0.129 | [6] -0.003 | duvelisib 0.083 | gandotinib 0.284 | tozasertib -0.103 | [7] 0.036 | doramapimod 0.147 | ispinesib -0.008

RAF1 isoform 2 (UniProt P04049)
inactive: [1] 0.035 | filanesib 0.085 | zotarolimus -0.024 | idasanutlin -0.102 | alisertib 0.139 | [2] -0.246 | [3] -0.067 | lapatinib 0.051 | pictilisib 0.207 | [4] 0.023 | crizotinib -0.305 | [5] -0.135 | [6] -0.092 | duvelisib 0.068 | gandotinib 0.131 | tozasertib 0.093 | [7] 0.035 | doramapimod 0.133 | ispinesib -0.145
